USP30 block – inhibitors of human USP30 deubiquitinase; purified USP30, Ub-rhodamine cleavage fluorescence; 47,000 compounds, 5.3% hits; Ubiquitin carboxyl-terminal hydrolase 30 (Homo sapiens), Q70CQ3; inhibition, % at 25 µM; AID 1645860, 2021
USP28 block – inhibitors of human USP28 deubiquitinase | 47,000 compounds, 3% hits | inhibition, % at 25 µM | purified USP28, Ub-rhodamine cleavage fluorescence, 30 min
USP17 block – inhibitors of human USP17 deubiquitinase. Ubiquitin carboxyl-terminal hydrolase 17-like protein 5 (Homo sapiens), A8MUK1. purified USP17, Ub-rhodamine cleavage fluorescence, 3 h. inhibition, % at 50 µM. 47,000 compounds, 6.5% hits
OTUD3 block – inhibitors of human OTUD3 deubiquitinase | 47,000 compounds, 0.7% hits | OTU domain-containing protein 3 (Homo sapiens), Q5T2D3 | inhibition, % at 25 µM | purified OTUD3, Ub-rhodamine fluorescence, 2 h
Target sequence (Q5T2D3 whole entry, looked up, the tested form may be a part): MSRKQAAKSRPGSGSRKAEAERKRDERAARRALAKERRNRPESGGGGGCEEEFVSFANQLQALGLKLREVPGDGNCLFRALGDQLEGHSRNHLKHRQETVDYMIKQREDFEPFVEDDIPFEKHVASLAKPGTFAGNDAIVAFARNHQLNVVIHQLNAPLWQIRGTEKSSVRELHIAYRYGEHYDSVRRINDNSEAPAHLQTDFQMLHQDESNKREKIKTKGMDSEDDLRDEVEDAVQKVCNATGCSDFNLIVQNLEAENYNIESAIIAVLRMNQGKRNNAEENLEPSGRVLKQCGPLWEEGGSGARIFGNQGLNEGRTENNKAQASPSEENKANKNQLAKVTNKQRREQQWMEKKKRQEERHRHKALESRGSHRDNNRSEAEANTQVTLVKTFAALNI
The depositor's hits bear a star; . = no result given. An excerpt weighted towards active compounds, which were near 12% of everything screened. No stated cut-off is given here; in the data, active means inhibition above about 30%; inactive means the rest.

SMILES | USP30 block | USP28 block | USP17 block | OTUD3 block
Cc1ccc(N2CC(C(=O)NCCc3ccc(Cl)cc3)CC2=O)cc1 (stereo not drawn) | 4 | -5 | 41* | -7
COc1ccc2c(c1)c1ncn(CCN3CCCC3)c(=O)c1n2C | -28 | -15 | -20 | -13
Cn1c(=O)c2ccc(C3CCCCN3Cc3ccccn3)nc2n(C)c1=O (stereo not drawn) | -12 | 3 | -9 | 2
O=C(Nc1cccc(F)c1)c1cc(-c2ccncc2)n(-c2ccc(F)cc2)n1 | 15 | 2 | 6 | 3
O=C(NCc1noc(C2CCCCC2)n1)C1CCCC1 | -8 | -21 | -13 | -6
c1ccc(-c2nc3sc4c(NCc5ccccn5)ncnc4c3c3c2CCC3)cc1 | -37 | -6 | -3 | 0
O=C(c1cc2c(=O)n3ccccc3nc2n1Cc1ccccc1)N1CCCCCC1 | -15 | -10 | -9 | -4
c1ccc2ncc(CN3CCC[C@H]3c3nc(-c4ccc(-n5ccnc5)nc4)no3)cc2c1 | -19 | -11 | 41* | -7
c1ccc(-c2noc(-c3cc(-c4ccncc4)nc4ccccc34)n2)nc1 | 14 | 22 | 53* | -1
c1ccc(-c2noc(NC3CCCC3)n2)cc1 | -4 | 4 | -5 | -9
O=C(CCCc1nnc2c(=O)n(-c3cccc(F)c3)ccn12)Nc1ccccc1 | -64 | -25 | 38* | -17
Cc1nc(-c2noc3ccc(C(=O)NCCc4cccnc4)cc23)co1 | 3 | -6 | -3 | -3
Cc1ccc2[nH]c3c(=O)n(CCc4ccc(O)cc4)cnc3c2c1 | 93* | 43* | 57* | 5
O=C(NCc1ccccc1)C1Cn2ccnc2C2(CCN(C(=O)C3CC3)CC2)O1 (stereo not drawn) | 0 | -6 | -22 | -2
CC(C)(C)CC(=O)N1CCc2cc(-c3csc(NC4CCCC4)n3)ccc21 | . | . | -18 | 1
CS(=O)(=O)N(CC(=O)Nc1ccc(S(=O)(=O)N2CCOCC2)cc1)c1cccc([N+](=O)[O-])c1 | 0 | -6 | -36 | -6
COc1ccccc1OCc1nnc(SCC(=O)c2ccc(F)cc2)n1C | 0 | -4 | 0 | 0
CCn1cc(C(=O)NCc2ccc(F)cc2F)c(=O)c2ccc(C)nc21 | 24 | 21 | 41* | 26
Fc1cccc(-n2cc(-c3noc(-c4ccccn4)n3)nn2)c1 | 89* | 81* | 30* | 14
CCOC(=O)CSc1cc(CS(=O)c2ccc(Cl)cc2)nc(-c2ccccc2)n1 (stereo not drawn) | 41* | 22 | 27 | 19
O=C(Oc1ccc(-c2nccc(-c3cccs3)n2)cc1)c1ccco1 | 25 | 21 | 49* | 24
OCCCNc1cc(-c2cccc(C(F)(F)F)c2)nc(-c2ccccn2)n1 | -12 | -9 | -42 | -6
Cn1c(=O)c2c(nc(N3CCN(C(=O)c4ccco4)CC3)n2CCSc2nnnn2-c2ccccc2)n(C)c1=O | 37* | 12 | 2 | 8
Cc1nc(NCCc2ccc(S(N)(=O)=O)cc2)c2oc3ccccc3c2n1 | 36* | 20 | 30 | 2
O=C(c1cccc2c1OCCO2)N1CCOCC1c1ccn[nH]1 (stereo not drawn) | 33* | 14 | 11 | 20
SMILES | USP30 block | USP28 block | USP17 block | OTUD3 block
O=C(CC1CCCCC1)Nc1cc(F)c2nc(N3CCOCC3)ccc2c1 | -63 | -22 | 40* | -21
COc1cccc(CN2C[C@@]34CN(C(=O)c5ccccn5)C[C@@H](C[C@@H]3S2(=O)=O)O4)c1 | 17 | 10 | 17 | 13
O=C(O)c1cc(NC(=O)C(Sc2cccc(NC(=O)c3ccccc3F)c2)c2ccccc2)ccc1O (stereo not drawn) | -167 | -37 | -16 | -50
CC(C)NS(=O)(=O)c1ccc(OCC(=O)N2CCC(Cc3ccccc3)CC2)cc1 | 32* | 79* | 6 | 3
CCn1cc(S(=O)(=O)NCc2cc(F)cc(F)c2)c2cccnc21 | -44 | 11 | 37* | 10
CCOc1ccccc1Nc1nc2ccccc2n2cnnc12 | 29 | -1 | 39* | -7
CCc1ccc(NC(=O)Cn2c(N3CCOCC3)nc3cc(C)n(C)c3c2=O)cc1 | 33* | 8 | 40* | 10
O=c1c2ccccc2c(-c2nc(-c3cccnc3)no2)cn1-c1ccc(Cl)cc1 | 38* | 6 | 4 | 8
COC(=O)c1ccc(C(=O)Nc2cc3ccccc3cc2NC(=O)c2ccc(C(=O)OC)cc2)cc1 | 41* | 2 | 68* | 0
COc1ccc(-c2nc(CNS(=O)(=O)c3ccc(OC)c(C)c3)cs2)cc1 | 24 | 6 | 38* | 8
Cn1c(=O)n(Cc2ccccc2F)c2cccnc21 | 3 | 8 | -5 | -3
CC(=O)NCCNC(=O)N[C@H]1C[C@H]2CN(Cc3ccccc3)c3ccccc3CN2C1 | -145 | -39 | -52 | -31
CC(=O)Nc1ccc(C2C3=C(CC(C)(C)CC3=O)Nc3onc(C)c32)cc1 (stereo not drawn) | 19 | 6 | 7 | 11
c1cnc(N2CCC(c3ccnc(Nc4cncnc4)n3)CC2)nc1 | 24 | 1 | 6 | 10
CCC1(c2ccccc2)NC(=O)N(CC(=O)N(c2ccccc2)C(C)C)C1=O (stereo not drawn) | 37* | 16 | 13 | 14
CCCCNc1nc2c(-c3ccccc3)nnn2c2ccccc12 | 9 | -4 | 68* | 2
Cc1ccc(NC(=O)CCc2ccc3nc[nH]c3c2)cc1F | -11 | 35* | -6 | -6
O=C(CSc1ccc2nnc(CCNS(=O)(=O)c3ccccc3)n2n1)Nc1ccc(OC(F)(F)F)cc1 | -32 | 1 | 0 | -10
COc1ccc(OC)c(NC(=O)c2nc(C3CCC3)oc2C)c1 | 31* | 12 | 15 | 18
O=C(c1ccc(Cl)c(Cl)c1)c1c[nH]cc1-c1cccc(F)c1 | 7 | 11 | 24 | 7
CCCOC(=O)c1cc(NC(=O)c2ccc(OCC)c(Cl)c2)ccc1N1CCOCC1 | 19 | 49* | -10 | -2
CC(=O)c1ccc(NC(=O)CCn2c(=O)c3cccn3c3ccccc32)cc1 | -245 | -1 | 43* | -21
Cc1ccc(C(=O)/C=C/c2ccc3c(c2)OCCO3)c(OCc2ccccc2)c1 | -179 | -64 | . | -36
COc1ccc(NC(=O)CSc2nc(C)nc3c2oc2ccccc23)c(OC)c1 | -7 | -1 | 1 | -4
CC(C)C(=O)N1CCCC2(C/C=C/CNC(=O)c3ccccc3OCCN(C)C2=O)C1 (stereo not drawn) | -4 | -8 | -7 | -2
SMILES | USP30 block | USP28 block | USP17 block | OTUD3 block
COc1ccc(C(=O)Nc2ccccc2C(=O)NC(Cc2ccc(O)cc2)C(=O)NNC(=O)c2ccccc2Cl)cc1 (stereo not drawn) | 69* | 75* | 82* | 75*
O=C(Cn1cnc2ccccc2c1=O)c1c[nH]c2ccccc12 | 44* | 32* | 47* | 0
Cc1nnc(NC(=O)C2CCN(c3ccc(S(N)(=O)=O)cc3[N+](=O)[O-])CC2)o1 | 29 | 66* | 73* | 67*
CC1CCN(C(=O)Nc2cccc(C#N)c2)Cc2nc3ccccc3n21 (stereo not drawn) | 5 | 7 | 2 | 7
NC(=O)c1cc(-c2csc(NNc3ccccc3)n2)ccc1O | -61 | 3 | 47* | 4
Cc1ccc(C)c(NC(=O)CSc2nnc(Cc3cccc4ccccc34)n2C)c1 | 0 | 45* | -13 | 2
O=C(NCCc1cccc(Cl)c1)c1ccc(-c2ccccc2)cc1 | 28 | 15 | 1 | 6
Cc1cccc(NC(=O)Cn2c(-c3nc(C)no3)cccc2=O)c1 | 7 | 9 | -1 | 0

Screening results (PubChem)
